Test results taken from PubChem BioAssay AID1159580 (chemical genetic matrix, 2015).
Several values for one entry are separate records, joined by “and”; a condition that tells them apart may be missing. Equal entries are not always repeated. Out of some 5,500 compounds screened, about 2,000 (36%) were called active. Inconclusive results (about 18%) are left out. Rule as the data show it: active = normalized growth mostly below about 0.91 (no sharp cut-off); inconclusive = no clear call, values can overlap the other calls; inactive = mostly above about 0.92. The list shows a part of the results.

Test: chemical genetic growth profiling, strain panel (AID 1159580);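 also: tested at 20 µM; growth read once vehicle control cultures reached saturation at 30 °C; 1 = growth at the plate median or of vehicle wells; lower values mean less growth of the strain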
Conditions: S. cerevisiae deletion strains, growth OD

Measured: normalized growth

NC(=O)c1cc[n+](CC2=C(C(=O)O)N3C(=O)C(NC(=O)C(c4ccccc4)S(=O)(=O)[O-])C3SC2)cc1 (centres undefined)
inactive: locus YAL013W, strain DEP1, stronger effect = lower value 0.983 | locus YAL021C, strain ccr4, stronger effect = lower value 1.01 | locus YAL026C, strain drs2, stronger effect = lower value 0.997 | locus YAL030W, strain snc1, stronger effect = lower value 1.01 | locus YBL061C, strain skt5, stronger effect = lower value 0.994 | locus YBR009C, strain hhf1, stronger effect = lower value 1.02 | locus YBR021W, strain FUR4, stronger effect = lower value 0.97 | locus YBR023C, strain chs3, stronger effect = lower value 0.997 | locus YBR171W, strain sec66, stronger effect = lower value 1 | locus YBR229C, strain ROT2, stronger effect = lower value 0.989 | locus YBR231C, strain swc5, stronger effect = lower value 1 | locus YBR279W, strain paf1, stronger effect = lower value 0.993 | locus YCL011C, strain gbp2, stronger effect = lower value 1.02 | locus YCL016C, strain dcc1, stronger effect = lower value 1.01 | locus YCL029C, strain bik1, stronger effect = lower value 0.992 | locus YCL069W, strain vba3, stronger effect = lower value 1.02 | locus YCR088W, strain abp1, stronger effect = lower value 0.987 | locus YDL005C, strain med2, stronger effect = lower value 0.998 | locus YDL035C, strain GPR1, stronger effect = lower value 0.989 | locus YDL040C, strain nat1, stronger effect = lower value 1 | locus YDL074C, strain BRE1, stronger effect = lower value 1.02 | locus YDL101C, strain DUN1, stronger effect = lower value 0.994 | locus YDL134C, strain PPH21, stronger effect = lower value 0.973 | locus YDL185W, strain tfp1, stronger effect = lower value 0.995 | locus YDL192W, strain arf1, stronger effect = lower value 0.984 | locus YDR001C, strain nth1, stronger effect = lower value 0.99 | locus YDR069C, strain doa4, stronger effect = lower value 0.98 | locus YDR101C, strain arx1, stronger effect = lower value 1 | locus YDR137W, strain rgp1, stronger effect = lower value 1.02 | locus YDR150W, strain NUM1, stronger effect = lower value 0.988 | locus YDR159W, strain sac3, stronger effect = lower value 0.997 | locus YDR162C, strain NBP2, stronger effect = lower value 0.981 | locus YDR195W, strain ref2 0.988 | locus YDR297W, strain sur2, stronger effect = lower value 1 | locus YDR318W, strain mcm21, stronger effect = lower value 0.986 | locus YDR334W, strain swr1, stronger effect = lower value 0.994 | locus YDR335W, strain msn5, stronger effect = lower value 0.984 | locus YDR388W, stronger effect = lower value 0.992 | locus YDR392W, strain spt3, stronger effect = lower value 1.04 | locus YDR502C, strain sam2, stronger effect = lower value 0.987 | locus YEL003W, strain gim4, stronger effect = lower value 0.985 | locus YEL037C, strain rad23, stronger effect = lower value 0.999 | locus YEL061C, strain CIN8 (second series), stronger effect = lower value 0.99 | locus YEL061C, strain CIN8, stronger effect = lower value 0.994 | locus YER015W, strain faa2, stronger effect = lower value 1.02 | locus YER016W, strain bim1, stronger effect = lower value 0.99 | locus YER110C, stronger effect = lower value 0.986 | locus YER111C, strain swi4, stronger effect = lower value 0.995 | locus YER155C, strain BEM2 (second series), stronger effect = lower value 0.986 | locus YER155C, strain BEM2, stronger effect = lower value 0.978 | locus YER167W, strain BCK2, stronger effect = lower value 0.98 | locus YFR010W, strain ubp6, stronger effect = lower value 0.974 | locus YGL078C, strain dbp3, stronger effect = lower value 0.988 | locus YGL086W, strain mad1, stronger effect = lower value 0.978 | locus YGL167C, strain pmr1, stronger effect = lower value 0.984 | locus YGL173C, strain kem1, stronger effect = lower value 1.01 | locus YGL227W, strain vid30, stronger effect = lower value 1.01 | locus YGL240W, strain doc1, stronger effect = lower value 0.997 | locus YGL248W, strain PDE1, stronger effect = lower value 0.976 | locus YGL253W, strain hxk2, stronger effect = lower value 0.992 | locus YGR078C, strain PAC10, stronger effect = lower value 1.01 | locus YGR135W, strain pre9, stronger effect = lower value 0.957 | locus YGR229C, strain SMI1, stronger effect = lower value 0.958 | locus YGR252W, strain gcn5, stronger effect = lower value 0.937 | locus YHR013C, strain ard1, stronger effect = lower value 1 | locus YHR027C, strain rpn1, stronger effect = lower value 1.01 | locus YHR030C, strain SLT2, stronger effect = lower value 0.986 and 1.08 | locus YHR079C, strain IRE1 (second series), stronger effect = lower value 0.996 | locus YHR079C, strain IRE1, stronger effect = lower value 1.11 | locus YHR094C, strain hxt1, stronger effect = lower value 0.984 | locus YHR129C, strain ARP1, stronger effect = lower value 0.988 | locus YHR142W, strain chs7, stronger effect = lower value 0.993 | locus YHR200W, strain rpn10, stronger effect = lower value 0.986 | locus YIL066C, strain RNR3, stronger effect = lower value 0.995 | locus YIL073C, strain SPO22, stronger effect = lower value 0.96 | locus YIL125W, strain kgd1, stronger effect = lower value 0.992 | locus YIR030C, strain dcg1, stronger effect = lower value 0.99 | locus YJL092W, strain hpr5, stronger effect = lower value 0.995 | locus YJL095W, strain BCK1 (second series), stronger effect = lower value 0.99 | locus YJL095W, strain BCK1, stronger effect = lower value 1.02 and 1.05 | locus YJL115W, strain asf1, stronger effect = lower value 0.988 | locus YJL129C, strain trk1, stronger effect = lower value 0.962 | locus YJL134W, strain LCB3, stronger effect = lower value 0.985 | locus YJL154C, strain vps35, stronger effect = lower value 0.998 | locus YJL164C, strain tpk1, stronger effect = lower value 1.02 | locus YJL166W, strain qcr8, stronger effect = lower value 1 | locus YJL168C, strain set2, stronger effect = lower value 0.998 | locus YJL187C, strain SWE1 (second series), stronger effect = lower value 1.01 | locus YJR043C, strain POL32, stronger effect = lower value 0.993
